HTT ATP protect: Huntington cell model cytoprotection by ATP luminescence | PC12 HTT-Q103 induced, cytoprotection, ATP luminescence, 40 h | Potency, µM (doses to about 56.4 µM), hits mostly activators | hit rate 0.14% among 230,000; also: nearly all actives have a fitted effect of over 45% in size
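ATP quantification (ATPlite) reports survival of PC12 cells in which tebufenozide, 100 nM final, switches on Htt exon 1 with 103 glutamines linked to GFP; compounds are titrated.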
HttQ103 aggreg: reduces HttQ103-GFP aggregates in PC12 cells | hit rate 1.1% among 220,000 | PC12 HttQ103-GFP aggregates, Acumen cytometry, 40 h | Potency, µM (highest dose often 46.1 µM), most hits filed as inhibitors; also: nearly all actives have a fitted effect of over 60% in size
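Compounds (qHTS titration) were added to PC12 cells expressing an ecdysone-driven HTT exon 1 Q103–GFP fusion after induction with 100 nM tebufenozide. Aggregate formation was measured as GFP objects in cell lysates.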
ALOX12 inhib: inhibitors of human 12-lipoxygenase (ALOX12); Potency, µM (titrated, usually from 57.1 µM), hits mostly inhibitors; purified 12-hLO, xylenol orange hydroperoxide absorbance; hit rate 0.12% among 150,000; P18054; also: nearly all actives have a fitted effect of over 55% in size
Target sequence (P18054 whole entry, looked up): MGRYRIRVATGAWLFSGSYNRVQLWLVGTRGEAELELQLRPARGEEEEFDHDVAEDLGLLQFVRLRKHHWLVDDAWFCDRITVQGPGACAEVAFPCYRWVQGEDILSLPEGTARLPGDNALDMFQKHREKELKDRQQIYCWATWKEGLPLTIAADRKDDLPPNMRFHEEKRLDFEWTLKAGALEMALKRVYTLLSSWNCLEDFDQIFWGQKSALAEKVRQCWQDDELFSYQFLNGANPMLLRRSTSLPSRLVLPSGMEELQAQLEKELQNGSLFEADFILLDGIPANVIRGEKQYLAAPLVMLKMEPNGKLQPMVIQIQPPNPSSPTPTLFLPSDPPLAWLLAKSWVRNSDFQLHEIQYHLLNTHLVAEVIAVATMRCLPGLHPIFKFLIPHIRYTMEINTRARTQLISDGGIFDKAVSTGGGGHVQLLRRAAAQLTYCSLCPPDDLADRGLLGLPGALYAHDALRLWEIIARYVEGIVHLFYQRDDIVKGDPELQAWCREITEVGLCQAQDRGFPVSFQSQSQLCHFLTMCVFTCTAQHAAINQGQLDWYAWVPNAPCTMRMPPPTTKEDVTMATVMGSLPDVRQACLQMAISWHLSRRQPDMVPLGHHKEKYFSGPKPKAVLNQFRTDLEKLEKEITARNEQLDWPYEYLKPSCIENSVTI
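Hydroperoxide output read as Fe(III)-xylenol orange absorbance, 573-to-405 nm ratio, after 30 min reaction with 40 uM arachidonic acid. Enzyme: 150 nM purified human 12hLO, 15 min compound preincubation; 25 mM Hepes pH 7.0, room temperature.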
IMPase cell inh: IMPase inhibition in cells. P97697. CHO-M1 cells, IP1 accumulation, HTRF TR-FRET ratio. inhibition (IP1 accumulation), % at 46.1 µM. 120,000 tested, under 10 active. AID 901; active = well fitted curve in the direction sought with a large enough effect in the signal ratio, not every such curve was filed as active; inconclusive = small, poorly fitted or top-dose-only effect, or a change in a side signal; inactive = no such curve, though single readings can be large or run the other way; the % refers to the signal ratio;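 also: cells stimulated with carbachol in lithium chloride buffer; higher means more IMPase inhibition seen as more IP1 and lower FRET ratio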
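Elevated IP1 in lysates lowers TR-FRET signal (665/620 ratio and 620 channel reported). Cells were CHO-M1, given carbachol (50 uM as added) plus 50mM LiCl, pH 7.4, 30 min, 37C; compounds titrated up to 46 uM; AC50 by Hill equation.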
NPSR antag: neuropeptide S receptor (human) antagonism, cAMP; Q6W5P4; CHO-NPSR cells, cAMP TR-FRET, antagonist mode; Potency, µM (doses to about 38.3 µM), usual class: inhibitors; hit rate 1% among 220,000; AID 1461; also: nearly all actives have a fitted effect of over 50% in size
PNC inhibitor: inhibitors of perinucleolar compartment assembly. PC3M PTB-GFP, PNC prevalence imaging, 16 h; hits give low values. activity change (PNC), negative = inhibition, % at 10 µM. hit rate 3.1% among 140,000;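 active = readout at or below -70, meaning at least 70% loss of cells showing the perinucleolar compartment, a nuclear body marking cancer cells; inconclusive = readout between -30 and a set limit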
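Compounds are pinned in duplicate onto adhered PC3M cells stably expressing GFP-tagged PTB and incubated 16 h at 37 C. Cells are then fixed, nuclei stained with Hoechst, and PNC-positive cells counted.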
Each line names hits and unclear results; the compound was inactive in the other large screens. Hits are enriched below; roughly 3.3% of the tested compounds scored in any of these assays. Unless noted, calls follow the shape of the dose curve; as a rule, active = well fitted curve in the direction sought with a large enough effect; inconclusive = small, poorly fitted or top-dose-only effect, or another doubt; inactive = no such curve, though single readings can be large; an effect the other way counts as inactive or inconclusive.

O=C1CN(CC(=O)N2CCCCC2)c2ccccc2O1	none
COc1ccc(S(=O)(=O)Nc2ccccc2C(=O)NC(C)C)cc1OC	PNC inhibitor -124
CN(C)C(=O)CCSC(SCCC(=O)O)c1cccc(/C=C/c2ccc3ccc(Cl)cc3n2)c1 (stereo not drawn)	none (no result: ALOX12 inhib, IMPase cell inh, NPSR antag, PNC inhibitor)
CCCCOc1ccc(C(=O)N2CCCC2C(=O)O)cc1 (stereo not drawn)	IMPase cell inh inconclusive, PNC inhibitor -100
O=C(O)c1ccc(-c2ccccc2Cl)o1	NPSR antag inconclusive
COC(=O)[C@@]1(Cc2ccccc2)[C@H]2c3cc(C(=O)N4CCCC4)n(Cc4cc(F)cc5c4OCOC5)c3C[C@H]2CN1C(=O)c1ccccc1	none (no result: HttQ103 aggreg, IMPase cell inh, NPSR antag, PNC inhibitor)
CS(=O)(=O)c1ccc2nc(NC3(C(F)(F)F)N=C4SCCN4C3=O)sc2c1 (stereo not drawn)	PNC inhibitor -106
Cc1ccn(CC(=O)N/N=C/c2cc([N+](=O)[O-])ccc2O)n1	HttQ103 aggreg 6.31µM (no result: HTT ATP protect, IMPase cell inh)
NNc1ncnc2c1cnn2-c1ccccc1	HttQ103 aggreg 22.4µM, PNC inhibitor inconclusive
COc1cc(C)nc(N2CCCC(C(=O)Nc3cccc(Cl)c3C)C2)n1 (stereo not drawn)	HttQ103 aggreg inconclusive, IMPase cell inh inconclusive, PNC inhibitor -124
CC1(C(=O)NC2CCCC2)CCC(=O)N1Cc1ccccc1Cl (stereo not drawn)	PNC inhibitor -88
CC(C)(C)OC(=O)NCCCC1=CC2=CC(=O)C(C)(OC(=O)c3cccs3)C(=O)C2=CO1 (stereo not drawn)	none (no result: HttQ103 aggreg, IMPase cell inh, NPSR antag, PNC inhibitor)
N#C/C(=C\c1ccncc1)c1nc2ccccc2o1	none (no result: ALOX12 inhib, IMPase cell inh, PNC inhibitor)
Cc1nc(Nc2ccc(Cl)c(Cl)c2)sc1C(=O)Nc1ccccc1	HttQ103 aggreg 25µM, NPSR antag inconclusive (no result: IMPase cell inh)
Brc1cccc(CNCc2cccs2)c1	PNC inhibitor -88.8 (no result: HTT ATP protect, IMPase cell inh)
O=C(CN1C(=O)c2cccc3cccc(c23)C1=O)N1CCN(Cc2ccc3c(c2)OCO3)CC1	HttQ103 aggreg 17.8µM
O=[N+]([O-])c1ccc(Cl)c(CN2CCC(O)CC2)c1	PNC inhibitor -124 (no result: HTT ATP protect, IMPase cell inh)
CCCCC(=O)NC(=S)NNC(=O)c1ccc(OC)cc1	HttQ103 aggreg 10µM (no result: ALOX12 inhib, IMPase cell inh, PNC inhibitor)
COc1ccc2oc(=O)c(-c3nc4ccccc4o3)cc2c1	PNC inhibitor -81
O=C(CN(C1CCCCC1)S(=O)(=O)c1ccc(Br)cc1)NCc1ccncc1	none (no result: ALOX12 inhib, IMPase cell inh, PNC inhibitor)
CCC(=O)NC(c1cccs1)c1cc([N+](=O)[O-])c2cccnc2c1O (stereo not drawn)	HttQ103 aggreg inconclusive, ALOX12 inhib 2.8µM (no result: IMPase cell inh)
CC#CCN1c2ccccc2[C@]23C[C@@H](C(=O)OC)N(S(=O)(=O)c4c(C)noc4C)C2=NC(C(=O)OC)=C(C(=O)OC)[C@H]13	none (no result: HttQ103 aggreg, IMPase cell inh, NPSR antag, PNC inhibitor)
COC(=O)C(CCCCNC(=O)c1ccc([N+](=O)[O-])cc1)NC(=O)c1ccc([N+](=O)[O-])cc1 (stereo not drawn)	none (no result: HTT ATP protect, IMPase cell inh)
CC1=C(/C=C/C(C)=C/C=C/C(C)=C/C=O)C(C)(C)CCC1	none (no result: HttQ103 aggreg, IMPase cell inh, NPSR antag, PNC inhibitor)
CC12CC3CC(C)(C1)CC(C(=O)NC(=S)N1CCCCC1)(C3)C2	ALOX12 inhib 16µM
Cc1ccc(-c2csc3ncnc(Oc4ccc5c(C)cc(=O)oc5c4)c23)cc1	PNC inhibitor inconclusive (no result: HTT ATP protect, IMPase cell inh)
Cc1cccc(-n2ncc3c(NC(C)C)ncnc32)c1	HttQ103 aggreg 11.2µM
CCOc1ccc(S(=O)(=O)N(C(C)=O)c2ccc3oc(C)c(C(=O)OC)c3c2)cc1	none (no result: HTT ATP protect, HttQ103 aggreg, ALOX12 inhib, NPSR antag, PNC inhibitor)
Cc1ccc(NC(=O)Cn2cnc3c(oc4nc5c(cc43)COC(C)(C)C5)c2=O)cc1	PNC inhibitor -84 (no result: IMPase cell inh)
O=C(N/N=C/c1cc(Cl)cc([N+](=O)[O-])c1O)NC12CC3CC(CC(C3)C1)C2	HttQ103 aggreg inconclusive, NPSR antag 10µM (no result: IMPase cell inh)
COc1ccc(C2Oc3ccccc3C3=C2C(c2cccs2)n2ncnc2N3)cc1 (stereo not drawn)	NPSR antag inconclusive, PNC inhibitor -112
COc1ccc([C@H](O)c2ccccn2)cc1	none (no result: HttQ103 aggreg, IMPase cell inh, NPSR antag, PNC inhibitor)
Cc1c(Cl)cccc1NC(=S)NNc1ncc(C(F)(F)F)cc1Cl	HttQ103 aggreg 12.6µM
Cc1cc(C)nc(NC(=NCCc2c[nH]c3ccccc23)NC(=O)Nc2ccc(Cl)cc2)n1	NPSR antag 12.6µM
CCOC(=O)CCN1C(=O)[C@H]2[C@H]3[C@H](O)[C@H](O)C/C(=N/OC/C=C(\C)CCC=C(C)C)[C@@H]3CC[C@@H]2C1=O	none (no result: HttQ103 aggreg, ALOX12 inhib, IMPase cell inh, NPSR antag, PNC inhibitor)
FC(F)Sc1nnc(-c2cccs2)n1-c1ccccc1	PNC inhibitor -80
O=C(Cc1cccs1)N/N=C\c1ccc([N+](=O)[O-])s1	HttQ103 aggreg inconclusive (no result: ALOX12 inhib, IMPase cell inh, PNC inhibitor)
CCC(=O)N1CCN(c2ccc(NC(=O)c3ccc([N+](=O)[O-])o3)cc2Cl)CC1	HTT ATP protect 0.63µM, HttQ103 aggreg 20µM, NPSR antag 5µM (no result: ALOX12 inhib, IMPase cell inh, PNC inhibitor)
CC(C)(C)n1nnnc1C(c1cccs1)N1CCN(c2ccccc2)CC1 (stereo not drawn)	PNC inhibitor inconclusive
Cc1ccc(C(=O)N[C@H](C(=O)Nc2cc(Cl)cc(Cl)c2)C(C)C)cc1	none
O=C(/C=C/c1c(Cl)cccc1Cl)n1cccn1	PNC inhibitor -95
CN(C)Cc1ccccc1-c1nccc(N(C)C)n1	none (no result: HttQ103 aggreg, IMPase cell inh, NPSR antag, PNC inhibitor)
COc1ccc2c(c1)c(C(=O)N/N=C/c1cccc(Br)c1)c(C)n2C	none (no result: ALOX12 inhib, IMPase cell inh, PNC inhibitor)
Cc1ccc(Cl)cc1NC(=S)NCCCSC1CCCCC1	HttQ103 aggreg 22.4µM (no result: ALOX12 inhib, IMPase cell inh, PNC inhibitor)
OC[C@H]1O[C@@H](n2cnc3c(NC4CCCC4)ncnc32)[C@H](O)[C@@H]1O	HttQ103 aggreg inconclusive, PNC inhibitor -115 (no result: IMPase cell inh)
Cc1cc(C)c2nc(Cl)c(CN(Cc3ccco3)C(=O)Nc3ccccc3C)cc2c1	PNC inhibitor -90.4
CCOC(=O)C(NCc1ccccn1)(NC(=O)c1cccnc1)C(F)(F)F (stereo not drawn)	PNC inhibitor -86.1
O=C(CSc1nc2ccccc2n1S(=O)(=O)c1cccc([N+](=O)[O-])c1)NCCc1ccccc1	PNC inhibitor -113 (no result: HTT ATP protect, IMPase cell inh)
COCC(=O)N1CCC2(CC1)CCN(c1ncccn1)CC2	none (no result: HttQ103 aggreg, IMPase cell inh, NPSR antag, PNC inhibitor)
COc1ccc2nc3oc(C(=O)N4CCN(c5cccc(C(F)(F)F)c5)CC4)cc3cc2c1	none
CCN(CC)S(=O)(=O)c1ccc(N2CCN(S(=O)(=O)c3ccc4c(c3)OCCO4)CC2)nc1	PNC inhibitor -91
COc1ccc(C(=O)N2CCC3(CC2)CN(c2ccccc2)C3)cc1	none (no result: HttQ103 aggreg, IMPase cell inh, NPSR antag, PNC inhibitor)

Compound activity as filed in PubChem.
